For 40 compounds, outcome and AC50 results are on record in PubChem BioAssay (EPA / NIEHS).

The source made the active and inactive calls. How the source made its calls: active means hit-call score of the fitted dose curve at least 0.9, where 1 is the maximum; inactive means score below 0.9.

This experiment in a line: BSK_3C_uPAR: BioMAP Diversity Plus: 3C Assay for Urokinase-type plasminogen activator receptor (uPAR) Biomarker Activity (AID 2282998). The conditions noted are these: BioMAP 3C HUVEC, uPAR biomarker ELISA; actives raise or lower the signal. The procedure: BSK_3C is a cell-based, multiplexed-readout assay that uses umbilical vein endothelium, a human vascular primary cell, with measurements taken at 24 hours after chemical dosing in a 96-well plate.BSK_3CAR is an assay component measured in the BSK_3C assay. It measures uPAR antibody related to regulation of gene expression using ELISA technology.Data from the assay component BSK_3CAR was analyzed into 1 assay endpoint. This assay endpoint, BSK_3CAR, was analyzed with bidirectional fitting relative to DMSO as the negative control and baseline of activity. Using a type of binding reporter, gain or loss-of-signal activity can be used to understand changes in the signaling as they relate to the gene PLAUR. Furthermore, this assay endpoint can be referred to as a primary readout, because this assay has produced multiple assay endpoints where this one serves a signaling function. To generalize the intended target to other relatable targets, this assay endpoint is annotated to the cytokine intended target family, where the subfamily is plasmogen activator.
The levels of cell surface (or secreted, indicated by the prefix "s") biomarker endpoints were measured by ELISA. Overt cytotoxicity to cells in confluent adherent cultures (all systems other than the BT system) was assessed by measuring total protein levels using sulforhodamine B (SRB) staining in parallel cultures at the time of biomarker measurements, indicated as SRB endpoints. For proliferation assays for adherent cell types, individual cell types are cultured at sub-confluence and relative cell numbers quantified by SRB staining at time points optimized for each system (48 h: 3C and CASM3C systems; 72 h: BT and HDF3CGF systems; 96 h: SAg system). SRB was performed by staining cells with 0.1% SRB after fixation with 10% TCA and reading wells at 560 nm.Viability and proliferation of PBMC (T cells) was quantified by Alamar Blue reduction for the SAg and BT systems. For PBMC viability (referred to as PBMC Cytotoxicity within the assay endpoint names), cells were plated (75,000/well in a 96-well plate) and then chemical samples added for 1 h before addition of activators, SEB and TSST-1 (20 ng/mL final concentration each). Cells were incubated for 90 h. Then, Alamar Blue (20 uL/well) (Invitrogen, Cat DAL1100) was added for 6 h, and the plates were read with a fluorescence microplate reader at 546/580 nm (excitation/emission). For PBMC proliferation, cells were plated and activated as above but incubated for only 16 h prior to addition of Alamar Blue. Plates were read after 6 h.
Turning to `CCCCCCCCOc1ccc(C(=O)c2ccccc2)c(O)c1`, the outcome was inactive.
Same read-out and setting: to `O=C(OCCCCCCOC(=O)c1ccccc1)c1ccccc1` belongs “inactive”; to `Cc1cccc2ccccc12`, “inactive”; to `COc1cccc([C@H](O)C2CCN(CCc3ccc(F)cc3)CC2)c1OC`, “inactive”.
On the same count and under the same terms, for `OC12N=C(c3ccccc3)SC1Cc1cc(Cl)ccc12` (stereo not given) the value was “inactive”.
On to `NC(=O)c1nc(-c2cccc(-c3cc(F)ccc3OCC(F)(F)C(F)(F)F)c2)n[nH]1`, for which the AC50 was 26.6 µM (active).
On the same count and under the same terms, to `CCCCCCCCCCCCO` belongs 32.7 µM (active); to `CN(C)C(=O)C1(N2CCCCC2)CCN(CC[C@@]2(c3ccc(Cl)c(Cl)c3)CN(C(=O)c3ccccc3)CCO2)CC1`, 7.23 µM (active).
Consider `O=C1CCC(C2CCCCC2)CC1`, for which the result was inactive.
Still for that read-out and setting: for `CCN(Cc1cccc(S(=O)(=O)O)c1)c1ccc(C(=C2C=CC(=[N+](CC)Cc3cccc(S(=O)(=O)O)c3)C=C2)c2ccccc2S(=O)(=O)[O-])cc1` the value was “inactive”; for `c1ccc(C[n+]2cccc3ccccc32)cc1`, “inactive”.
The same measure, in the same setting: to `Cc1ccc(C(C)C)cc1` belongs “inactive”.
For `Cc1oc2c(NC(=O)c3c(Cl)cccc3Cl)cccc2c1C(C)(C)O`, the AC50 was 25.7 µM (active).
Still for that read-out and setting: for `CC(C)(c1cc(Br)c(O)c(Br)c1)c1cc(Br)c(O)c(Br)c1` the value was 31.6 µM (active); for `O=c1c(-c2ccc(O)cc2)coc2cc(O)cc(O)c12`, 29.2 µM (active).
Turning to `CC[C@@H]1C[C@H](N(Cc2cc(C(F)(F)F)cc(C(F)(F)F)c2)C(C)=O)c2cc(C(F)(F)F)ccc2N1C(=O)OC(C)C`, the outcome was inactive.
Take `CC(O)CC(C)(C)O` (stereo not given): the result was inactive.
Same read-out and setting: for `C[C@]12CC[C@@H]3c4ccc(O)cc4CC[C@H]3[C@@H]1CCC2=O` the value was “inactive”; for `O=C(O)c1ccccc1-n1cc(C(=O)O)c(=O)c2cc(Nc3c(F)cc(F)cc3Cl)c(Cl)cc21`, “inactive”.
On to `CN1C(=O)CC[C@H]1c1cccnc1`, for which the outcome was inactive.
Turning to `CC1(C)NC(=O)N(c2ccc([N+](=O)[O-])c(C(F)(F)F)c2)C1=O`, the result was inactive.
As to `CC(C)(C)c1csc(-c2cc3cc(OCc4ccccc4CC(=O)O)ccc3o2)n1`, the AC50 was 20.5 µM (active).
On to `CCCCCCCC[Si](OCC)(OCC)OCC`, for which the outcome was inactive.
On the same count and under the same terms, for `c1ccc2ccccc2c1` the value was “inactive”.
For `Cc1c2ccccc2c(C)c2c1ccc1ccccc12`, the AC50 is 15.2 µM (active).
On to `Oc1ccc2ccccc2c1`, for which the outcome was inactive.
The same measure, in the same setting: for `CC(C)(O)c1ccc(CNC(=O)c2cccnc2Oc2ccc3nonc3c2)cc1` the value was “inactive”; for `CCCCCCCCN(C)CCCCCCCC`, “inactive”.
On the same count and under the same terms, to `CC[C@H](NC(=O)c1cc(F)ccc1NS(=O)(=O)c1cccc2cccnc12)c1ccccc1` belongs “inactive”.
For `CC(C)(C)c1cc(/C=C2\SC(N)=NC2=O)cc(C(C)(C)C)c1O`, the AC50 is 31.6 µM (active).
With `CCCCCCCCCC(=O)O`, the result was inactive.
On the same count and under the same terms, for `O=C(O)Cc1cc(I)c(Oc2ccc(O)c(I)c2)c(I)c1` the value was “inactive”.
For `CN(C[C@@H](CC[N+]12CCC(C3CCCCC3)(CC1)CC2)c1ccc(Cl)c(Cl)c1)C(=O)c1cc(C(F)(F)F)cc(C(F)(F)F)c1`, the AC50 was 14.3 µM (active).
On to `CO[C@H]1/C=C/O[C@@]2(C)Oc3c(C)c(O)c4c(O)c(c(/C=N/N5CCN(C)CC5)c(O)c4c3C2=O)NC(=O)/C(C)=C\C=C\[C@H](C)[C@H](O)[C@@H](C)[C@@H](O)[C@@H](C)[C@H](OC(C)=O)[C@@H]1C`, for which the outcome was inactive.
Still for that read-out and setting: for `Clc1cc(Cl)c2c(c1)N=C1CCCCCN1C2` the value was “inactive”.
On to `CCCCCCCCOC(=O)c1cc(O)c(O)c(O)c1`, for which the AC50 was 36.3 µM (active).
For `CCCC(=O)OCCC(C)C`, the result was inactive.
For `C[C@]12CC[C@@H]3c4ccc(O)cc4CC[C@H]3[C@@H]1CC[C@H]2O`, the AC50 was 16.7 µM (active).
`O=C(O)c1ccccc1C(=O)OCc1ccccc1`: the outcome was inactive.
With `Cc1ccc2oc(CN(Cc3ccccc3)C(=O)Nc3c(F)cc(F)cc3F)c(-c3ccc(Cl)cc3)c2c1`, the AC50 is 10.8 µM (active).
